PubChem BioAssay
“And” between values parts separate entries of the source, which are not always exact repeats. Identical values can stand only once. The source made the active and inactive calls.

Legend:
[1] = small molecules captured by biotinylated probe aFSTL3 – biochemical, small-molecule microarray, fluorescence 635/667, stem cell growth factor project, primary screen (AID 1064); conditions: higher = more signal;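 further: measures binding of the biotinylated anti-FSTL3 antibody to printed compounds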
[2] = binders from COS7 lysate, DM2A8 probe, primary screen, torsin A project, cell lysate, small-molecule microarray, fluorescence 635/667 (AID 1065); conditions: higher = more signal, COS7 lysate expressing mutant human TOR1A
[3] = small molecules captured by biotinylated probe aFGF2 – biochemical, small-molecule microarray, fluorescence 635/667, stem cell growth factor project, primary screen (AID 1067); conditions: higher = more signal;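 further: measures binding of biotinylated aFGF2 protein to printed compounds on slides; z-score merges feature fluorescence and signal-to-noise across triplicate slides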
[4] = small molecules captured by biotinylated probe aFGF10 – biochemical, small-molecule microarray, fluorescence 635/667, stem cell growth factor project, primary screen (AID 1071); conditions: higher = more signal;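 further: score merges 667 nm spot intensity and signal to noise from triplicate slides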
[5] = molecular target: Neurogenic locus notch homolog protein 2 (Homo sapiens) (UniProt Q04721); test: small molecules binding Notch2 protein – biochemical, small-molecule microarray, 635 nm fluorescence, stem cell growth factors, primary screen (AID 1073); conditions: higher = more signal
Neurogenic locus notch homolog protein 2 (Homo sapiens), sequence (Q04721 whole entry, looked up, canonical isoform): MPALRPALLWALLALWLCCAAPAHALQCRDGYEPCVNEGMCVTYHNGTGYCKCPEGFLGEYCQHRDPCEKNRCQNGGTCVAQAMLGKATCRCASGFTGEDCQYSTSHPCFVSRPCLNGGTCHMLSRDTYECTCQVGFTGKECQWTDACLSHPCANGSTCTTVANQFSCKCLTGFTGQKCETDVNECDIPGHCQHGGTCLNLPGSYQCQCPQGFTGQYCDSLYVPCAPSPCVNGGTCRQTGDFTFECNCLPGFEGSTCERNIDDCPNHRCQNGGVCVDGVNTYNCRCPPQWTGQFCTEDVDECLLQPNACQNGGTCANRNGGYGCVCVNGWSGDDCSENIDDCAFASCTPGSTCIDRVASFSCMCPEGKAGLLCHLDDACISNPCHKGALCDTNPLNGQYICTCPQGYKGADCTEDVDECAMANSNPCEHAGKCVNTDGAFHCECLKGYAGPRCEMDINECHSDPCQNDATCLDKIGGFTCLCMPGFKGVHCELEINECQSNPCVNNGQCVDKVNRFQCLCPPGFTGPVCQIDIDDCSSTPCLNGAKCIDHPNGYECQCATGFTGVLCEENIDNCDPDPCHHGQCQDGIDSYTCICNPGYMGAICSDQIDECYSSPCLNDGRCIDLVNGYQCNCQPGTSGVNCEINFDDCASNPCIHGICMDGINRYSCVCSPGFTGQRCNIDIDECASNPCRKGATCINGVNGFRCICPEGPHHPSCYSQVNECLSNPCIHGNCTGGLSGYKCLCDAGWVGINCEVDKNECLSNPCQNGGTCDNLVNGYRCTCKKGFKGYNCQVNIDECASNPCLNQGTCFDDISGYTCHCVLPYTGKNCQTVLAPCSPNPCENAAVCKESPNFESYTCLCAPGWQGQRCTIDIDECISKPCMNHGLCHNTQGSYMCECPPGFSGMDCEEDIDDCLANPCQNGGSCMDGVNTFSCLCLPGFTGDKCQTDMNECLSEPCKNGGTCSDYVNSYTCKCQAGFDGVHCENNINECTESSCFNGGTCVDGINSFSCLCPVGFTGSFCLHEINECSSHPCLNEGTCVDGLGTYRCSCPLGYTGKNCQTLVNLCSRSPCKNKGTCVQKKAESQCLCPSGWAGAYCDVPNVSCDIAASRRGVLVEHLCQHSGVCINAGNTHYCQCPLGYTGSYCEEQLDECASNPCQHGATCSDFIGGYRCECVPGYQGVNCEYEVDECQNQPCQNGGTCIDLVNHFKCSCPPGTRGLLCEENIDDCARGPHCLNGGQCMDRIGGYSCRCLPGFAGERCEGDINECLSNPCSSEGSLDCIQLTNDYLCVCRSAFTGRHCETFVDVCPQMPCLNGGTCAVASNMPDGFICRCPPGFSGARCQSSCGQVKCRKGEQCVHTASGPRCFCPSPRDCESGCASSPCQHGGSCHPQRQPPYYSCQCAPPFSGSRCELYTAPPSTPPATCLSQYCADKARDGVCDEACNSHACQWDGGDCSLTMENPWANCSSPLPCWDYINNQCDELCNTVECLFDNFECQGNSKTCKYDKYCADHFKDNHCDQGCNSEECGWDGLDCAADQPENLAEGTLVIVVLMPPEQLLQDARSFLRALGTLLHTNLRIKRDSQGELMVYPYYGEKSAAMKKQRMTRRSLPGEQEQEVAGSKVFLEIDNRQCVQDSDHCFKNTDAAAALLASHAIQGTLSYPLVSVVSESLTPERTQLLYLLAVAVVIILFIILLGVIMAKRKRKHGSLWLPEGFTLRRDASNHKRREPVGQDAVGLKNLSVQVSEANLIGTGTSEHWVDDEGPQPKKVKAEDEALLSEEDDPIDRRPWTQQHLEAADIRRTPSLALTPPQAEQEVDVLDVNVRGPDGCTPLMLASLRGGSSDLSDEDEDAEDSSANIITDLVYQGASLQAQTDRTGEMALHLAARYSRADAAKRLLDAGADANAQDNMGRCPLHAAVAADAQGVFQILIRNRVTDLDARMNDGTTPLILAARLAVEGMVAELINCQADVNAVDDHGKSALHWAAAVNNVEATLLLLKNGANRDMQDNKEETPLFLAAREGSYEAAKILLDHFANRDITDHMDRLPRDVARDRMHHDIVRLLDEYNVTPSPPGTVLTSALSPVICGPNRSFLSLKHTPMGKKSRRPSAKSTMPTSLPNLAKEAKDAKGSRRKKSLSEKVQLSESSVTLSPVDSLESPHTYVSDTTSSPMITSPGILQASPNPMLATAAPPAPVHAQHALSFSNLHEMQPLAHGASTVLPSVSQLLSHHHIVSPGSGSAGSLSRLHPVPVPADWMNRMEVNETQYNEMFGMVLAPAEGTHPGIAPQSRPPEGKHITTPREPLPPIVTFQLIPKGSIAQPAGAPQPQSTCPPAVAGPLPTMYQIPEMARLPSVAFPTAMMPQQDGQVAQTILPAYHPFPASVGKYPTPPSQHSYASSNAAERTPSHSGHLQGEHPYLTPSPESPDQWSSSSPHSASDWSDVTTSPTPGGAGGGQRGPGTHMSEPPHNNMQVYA

[6] = molecular target: Pro-neuregulin-1, membrane-bound isoform (Homo sapiens) (UniProt Q02297); test: small molecules binding neuregulin-1 protein – biochemical, small-molecule microarray, fluorescence 635/667, psychiatric disease protein project, primary screen (AID 1075); conditions: NRG1 binding, 635 nm fluorescence, higher = more signal;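 further: score combines 667 nm spot fluorescence with signal to noise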
Pro-neuregulin-1, membrane-bound isoform (Homo sapiens), sequence (Q02297 whole entry, looked up, the tested form may be a part, canonical isoform): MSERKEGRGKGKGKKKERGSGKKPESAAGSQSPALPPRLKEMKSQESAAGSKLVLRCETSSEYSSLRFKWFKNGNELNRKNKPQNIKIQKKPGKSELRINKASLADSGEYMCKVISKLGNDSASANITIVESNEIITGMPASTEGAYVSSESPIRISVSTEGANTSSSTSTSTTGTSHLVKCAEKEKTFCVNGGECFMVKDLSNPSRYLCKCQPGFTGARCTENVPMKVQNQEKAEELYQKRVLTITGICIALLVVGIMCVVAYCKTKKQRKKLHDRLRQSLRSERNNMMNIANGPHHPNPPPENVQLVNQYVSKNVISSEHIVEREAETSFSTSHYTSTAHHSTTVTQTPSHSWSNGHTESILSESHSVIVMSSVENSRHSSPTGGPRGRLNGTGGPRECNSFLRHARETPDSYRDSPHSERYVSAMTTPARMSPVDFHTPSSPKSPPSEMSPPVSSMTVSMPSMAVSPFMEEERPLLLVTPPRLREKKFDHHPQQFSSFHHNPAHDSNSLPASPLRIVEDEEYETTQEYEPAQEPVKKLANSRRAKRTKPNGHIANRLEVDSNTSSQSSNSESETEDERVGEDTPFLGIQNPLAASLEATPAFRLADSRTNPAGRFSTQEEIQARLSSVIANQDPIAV

[7] = test system: Neuregulin-1 EGF-like domain; test: small molecules binding NRG1 EGF domain – biochemical, small-molecule microarray, 635 nm fluorescence, primary screen (AID 1081); conditions: higher = more signal;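 further: binding of the protein to compounds printed on small-molecule microarray slides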
[8] = FRG1 expression reporter modulators in myotubes – cell-based, C2C12 myotubes, firefly/Renilla luciferase, luminescence, FRG1 inhibition for FSHD, primary screen (AID 1084); conditions: FRG1 promoter luciferase, higher = more signal, called active from +8 up or from −8 down
[9] = small molecules captured by biotinylated probe aFST – biochemical, small-molecule microarray, fluorescence 635/667, stem cell growth factor project, primary screen (AID 1086); conditions: higher = more signal;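 further: score merges 667 nm fluorescence with signal-to-noise of each printed compound spot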
[10] = binders of probe aHhip on microarray, primary screen, stem cell growth factor project, biochemical, small-molecule microarray, fluorescence 635/667 (AID 1087); conditions: higher = more signal;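 further: score merges spot fluorescence at 667nm with spot signal to noise ratio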

Structure (SMILES) | composite z-score [1] | composite z-score [2] | composite z-score [3] | composite z-score [4] | composite z-score [5] | composite z-score [6] | composite z-score [7] | z-score [8] | composite z-score [9] | composite z-score [10]
COC(=O)[C@@]1(Cc2ccccc2)[C@H]2c3cc(C(=O)N(C)C)n(Cc4ccc(C)c(F)c4F)c3C[C@H]2CN1C(=O)c1ccccc1 | 1 and 0.986 | -0.481 and 0.787 | 0.162 and 0.639 | 0.384 and 0.451 | 1.5 and 1.71 | 1.39 and 1.48 | 1.39 and 1.12 | 3.35 (inactive) and -0.497 (inactive) | 0.705 and 2.39 | 0.176 and 0.567
C=CCN(Cc1ccccc1)C(=O)C1N(C(C)(C)CO)C(=O)C2C(C(=O)O)C3C=CC21O3 (stereo not given) | 0.666 and 0.391 | 2.08 and -1.13 | -0.206 and 0.511 | -2.12 and -0.387 | -2.15 and -1.36 | -1 and -0.987 | -0.372 and 0.11 | 0.551 (inactive) and 0.312 (inactive) | -0.847 and -1.28 | -0.274 and -0.169
CO[C@H]1COC(=O)[C@H](C)NC(=O)CC=C[C@@H](C)[C@H](OC)COC(=O)CC=C[C@@H]1C | -0.748 | 2.16 | -0.125 | -0.0919 | -0.362 | -0.745 | 0.0232 | -0.628 (inactive) | -0.0994 | 0.201
CC(C)C(=O)N[C@@H]1CCCN1C(=O)C=Cc1ccccc1 | -0.46 | 0.323 | -0.0781 | 0.405 | 0.99 | 0.208 | 1.07 | -0.416 (inactive) | 0.125 | -0.0994
C=C[C@@H](C)[C@H](O)c1ccc(O)c2ccccc12 | -0.0835 and 0.0226 | 0.0628 and -0.136 | -0.182 and -0.24 | -0.455 and -0.788 | -0.889 and -2.07 | -0.0351 and -0.653 | -0.728 and -0.279 | -0.431 (inactive) and 0.2 (inactive) | -0.938 and -1.14 | 0.0373 and -0.261
C#CCN1C(/C=C/c2ccccc2)C(=O)OC[C@H]1c1ccccc1 (stereo not given in full) | -0.256 and -0.303 | 0.184 and 0.348 | -0.0569 and -0.1 | 0.301 and 0.398 | 0.346 and -0.0877 | -0.0907 and 0.365 | 0.165 and 0.833 | -1.03 (inactive) and -0.536 (inactive) | -0.151 and 0.465 | 0.0401 and -0.276
C=C(C)C(=O)OC[C@@H]1CN2[C@@H](CC[C@@H](C)[C@@H]2c2ccc(Br)cc2)C(=O)O1 | -0.577 | -0.275 | -0.083 | 0.733 | 0.636 | 0.776 | 1.1 | -0.889 (inactive) | 0.129 | -0.0645
C=CCN(C(=O)C(c1cccs1)N(C(=O)/C=C\C(=O)O)c1c(Cl)cccc1CO)c1ccc(OC)cc1 (stereo not given) | 1.98 and 1.01 | -0.781 and -0.551 | -0.228 and -0.0608 | -1.56 and -0.737 | -1.87 and -1.28 | 1.04 and -0.796 | 0.782 and 0.0793 | 0.284 (inactive) and 0.649 (inactive) | -1 and -0.362 | -0.164 and -0.229
CC(CO)N1C(=O)[C@@H]2C3C(=O)OCCC=C[C@H]3OC23C=CCN(c2ccc4ccccc4c2)C(=O)[C@@H]13 (stereo not given in full) | 0.265 and -1.11 | -1.36 and -0.483 | -0.0689 and -0.36 | -0.282 and -0.642 | -0.704 and -1.04 | 0.0944 and 1.21 | 0.713 and 1.19 | 0.544 (inactive) and 1.81 (inactive) | -0.0414 and 0.226 | -0.388 and -0.937
C=CCN(Cc1ccccc1)C(=O)C(c1cccs1)N(C(=O)/C=C\C(=O)O)c1c(Cl)cccc1CO (stereo not given) | 0.233 and 1.13 | -0.778 and -1.07 | -0.241 and -0.193 | -1.08 and -2.14 | -1.53 and -2.16 | -0.984 and -1.12 | 0.462 and -0.851 | -0.0406 (inactive) and 0.885 (inactive) | -1.91 and -1.01 | -0.549 and -0.38
C=CCN(C(=O)C1N(C(C)(C)CO)C(=O)C2C(C(=O)O)C3C=CC21O3)c1ccc(OC)cc1 (stereo not given) | 1.84 and 1.41 | -1.16 and -1.03 | -0.237 and -0.195 | -1.49 and -0.243 | -1.71 and -1.79 | -0.16 and -1.32 | 0.493 and -0.364 | 1.63 (inactive) and -0.0127 (inactive) | -0.898 and -1.25 | -0.169 and -0.204
COC(=O)CC=C[C@@H](C)[C@@H](CO)NS(=O)(=O)c1ccc(C)cc1 | -0.659 and -0.717 | 0.406 and 0.605 | -0.108 and -0.0656 | 0.242 and 0.526 | 0.157 and 0.444 | -0.386 and -0.0111 | 0.081 and 0.253 | 0.862 (inactive) and -1.81 (inactive) | 0.544 and 0.35 | -0.147 and 0.0505
O=c1n(-c2ccccc2)c(=O)n2n1CC[C@@H]1C(=NOC[C@@H](O)COCc3ccco3)[C@H]3O[C@H]3[C@@H](O)[C@@H]12 | -0.538 and -0.609 | 1.27 and 1.24 | -0.209 and -0.258 | 0.265 and -0.486 | -0.0496 and 0.156 | -0.498 and -0.0731 | 0.874 and -0.672 | 0.193 (inactive) and -0.52 (inactive) | 0.0872 and 0.231 | -0.0994 and -0.069
COC(=O)C1=C2N(Cc3ccccc3)C(C)=C(C(=O)OC)[C@@H](c3ccccc3)N2C(=O)[C@](O)(C(=O)OC)C1 | -0.416 and -0.485 | 0.969 and 0.932 | -0.166 and -0.0477 | 0.0291 and 0.291 | 1.12 and 0.305 | 0.598 and -0.247 | 1.09 and -0.265 | -0.0085 (inactive) and 0.0331 (inactive) | 0.084 and 0.0516 | 0.065 and -0.0237
CCCCN1CC=CC23O[C@@H]4C=CCCOC(=O)C4[C@H]2C(=O)N(C(C)CO)[C@@H]3C1=O (stereo not given in full) | 0.385 and 0.252 | -0.371 and 0.204 | -0.0753 and -0.135 | -0.228 and 0.292 | -0.921 and -0.936 | 1.1 and 0.324 | 0.839 and 1.04 | 0.489 (inactive) and -0.469 (inactive) | -0.337 and 0.104 | -0.137 and 0.251
C=CCN(Cc1ccccc1)C(=O)C1N(CCCCCCO)C(=O)C2C(C(=O)O)C3C=CC21O3 (stereo not given) | 1.09 and 1.2 | -1.16 and -1.37 | -0.236 and -0.323 | -1.2 and -1.78 | -1.18 and -1.23 | 0.614 and 0.705 | 1.41 and 1.4 | 0.639 (inactive) and -0.331 (inactive) | -0.841 and -0.708 | -0.5 and -0.204
O=C(NN=C1C[C@@H](O)[C@@H](O)[C@@H]2[C@@H]3C(=O)N(Cc4ccc5c(c4)OCO5)C(=O)[C@@H]3CC[C@H]12)OCc1ccccc1 | -0.196 | 1.64 | -0.025 | -0.348 | 0.64 | -1.21 | -1.43 | -0.0282 (inactive) | 0.965 | -0.387
C=CCN(C(=O)C(c1cccs1)N(C(=O)/C=C\C(=O)O)c1ccc(CCO)cc1)C(C)(C)C (stereo not given) | 0.396 and 0.476 | -0.534 and -0.804 | -0.212 and -0.192 | -0.439 and -1.66 | -0.898 and -1.52 | 1.04 and 2.28 | 0.71 and 1.3 | 1.28 (inactive) and 0.16 (inactive) | -0.23 and -0.706 | -0.0618 and -0.134
Cc1ccc(S(=O)(=O)N[C@H]2COC(=O)[C@@H](Cc3ccccc3)NC(=O)[C@@H](C)COC(=O)CC=C[C@@H]2C)cc1 | -0.547 and -0.267 | 0.811 and 0.656 | -0.177 and -0.145 | 0.0514 and 0.209 | -0.311 and 0.0627 | -0.355 and -0.215 | -0.721 and 0.219 | 1.23 (inactive) and 1.04 (inactive) | -0.169 and -0.0364 | -0.429 and -0.0994
